# Reference: PubChem BioAssay AID1273 (Columbia University Molecular Screening Center, 2008)
# The campaign covered roughly 130,000 compounds. About 1,200 (0.92%) were called active.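 The calls were made as follows: active = inhibition above the mean plus 3 SD, with well images judged a real hit on visual review (cut at about 60% in these data, passing the limit was not always enough); inconclusive = inhibition over the cutoff but images rejected on review; inactive = inhibition not above the cutoff.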 The sample as a whole holds a higher share of actives than the screen did.
# Test: insulin gene promoter suppression in islet cells – imaging, TRM-6 cells (human fetal islet line), eGFP reporter, cell count, primary screen (AID 1273;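 as to normalized cell count: cells exposed to compound for 48 h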)
# Details: at 2 µM, reporter expression induced with tamoxifen; inhibition: stronger effect = higher value; normalized cell count: measured here: cell count, toxicity
Compound,inhibition,normalized cell count [%]
CN1CCN(C(=O)CCc2ncc(C(F)(F)F)cc2Cl)CC1,9.09% (inactive),150
CCCCCN1CC(O)=C(c2nc(-c3ccc(Cl)cc3)cs2)C1=N,81.1% (active),67.1
C=CCNC(=O)COC(=O)CNC(=O)c1cc(Cl)cc([N+](=O)[O-])c1,83.3% (active),37
O=C(Cc1cccc2ccccc12)NCCC1=CCCCC1,-22.2% (inactive),92.7
COC(=O)Cn1c2ccc(C)cc2c2nc(C)sc21,85.7% (active),32.4
N/C(=N\OC(=O)Cc1ccccc1[N+](=O)[O-])c1ccc(Br)cc1,7.69% (inactive),129
CCN1CCN(c2ccc([N+](=O)[O-])cc2C(=O)c2ccc(Cl)cc2)CC1,-83.3% (inactive),81.5
CC(/C=N/NC(=O)c1ccncc1)=C\c1ccco1,23.1% (inactive),115
COCCNC(=O)COc1ccccc1C,20.8% (inactive),112
Cc1nn(-c2ccc([N+](=O)[O-])cc2)c(N)c1-c1ccccc1,25% (inactive),95.4
CCN1CCN(c2ccc(NC(=O)c3cnccn3)cc2)CC1,-35.7% (inactive),74.9
Cc1onc(C(=O)NN)c1C(=O)N1CCN(C(c2ccccc2)c2ccccc2)CC1,81.8% (active),29.3
N/C(=N\OC(=O)/C=C/c1ccccc1)c1ccc(Br)cc1,14.3% (inactive),133
Cn1cc([N+](=O)[O-])c(C(=O)Nc2cnn(Cc3ccc(F)cc3)c2)n1,69.2% (active),112
COC(=O)Nc1c(C)n(C)n(-c2ccccc2)c1=O,13.9% (inactive),53.7
COCCNC(=S)N1CCC(NC(=O)C23CC4CC(CC(C4)C2)C3)CC1,21.4% (inactive),106
Cn1c(=O)n(CCc2ccccc2)c(=O)c2c1nc1n2CCCN1c1ccccc1,-196% (inactive),86.5
Cc1nn2c3cc(N4CCOCC4)ccc3nc2c2ccccc12,-63.5% (inactive),79.7
Cc1nc2ccccc2c(-c2ccccc2)c1C(=O)c1ccccc1,27.5% (inactive),64.5

Compound,inhibition,normalized cell count [%]
COc1cc(C(=O)NCc2ccc(-n3cccc3)cc2)cc(OC)c1OC,46.1% (inactive),69
CN(C)CCNC(=O)C(C(=O)c1ccccc1)n1ccccc1=O (configuration not stated),86.7% (active),49.3
COc1ccc(OC)c(Cc2nnc(CCC(=O)NC3CCCC3)o2)c1,11.1% (inactive),95.3
CCCNCc1cc(OCC)c(OCC(=O)Nc2ccccc2)cc1Br,0% (inactive),99
Cc1ccc(SCC(=O)Nc2ccc3c(c2)OCCO3)cc1,20.6% (inactive),137
COCC(=O)Nc1ccc(Br)cc1,73.3% (active),43.9
O=C(CSc1nnnn1C1CCCC1)Nc1ccc2c(c1)OCCO2,73.3% (active),70.4
COc1ccccc1N(C)S(=O)(=O)c1ccc(Cl)c(C(=O)N2CCC(C(N)=O)CC2)c1,18.2% (inactive),83.5
Cc1ccc(CNC(=O)C2CCCN2C(=O)NCc2ccccc2)cc1 (configuration not stated),59% (inactive),73.5
O=C(O)C1C2CC2CN1C(=O)c1ccc(Cl)cc1Cl (configuration not stated),-5.56% (inactive),121
Cc1ccc(OC(=O)c2cc3ccccc3o2)cc1,-79.3% (inactive),174
Cc1ccc(OCCCn2c(=O)oc3ccccc32)cc1,-26.7% (inactive),84.1
CCOC(=O)c1ccc(NC(=O)C2CC(=O)Nc3nc4ccccc4n32)cc1 (configuration not stated),-36.4% (inactive),131
Cc1ccc(NC(=O)CCN2CCc3ccccc3C2)cc1,28.6% (inactive),64.3
O=C(CC1C(=O)NCCN1Cc1ccc(-c2ccccc2)cc1)NCc1ccncc1 (configuration not stated),0% (inactive),65.4
CCOC(=O)c1nnn(-c2nonc2-n2cccc2)c1CN1CCC(C(=O)OCC)CC1,13.9% (inactive),99.3
O=Cc1ccc(OCc2cn3ccccc3n2)cc1,36.4% (inactive),194
O=C(COC(=O)c1ccccn1)Nc1cccc2ccccc12,-83.3% (inactive),96
O=C1c2ccccc2C(=O)N1CCC(O)C[N+](=O)[O-] (configuration not stated),-17.6% (inactive),90.3

Compound,inhibition,normalized cell count [%]
Cc1cnc(C(=O)OCC(=O)Nc2ccc(Cl)cc2Cl)cn1,81.5% (active),20
Cc1nc(NC(=O)CN(C)S(=O)(=O)c2ccc(Cl)cc2)sc1C,80% (active),67.9
CC(=O)c1ccc(N2CCN(S(=O)(=O)c3c(C)[nH]c(=O)[nH]c3=O)CC2)cc1,-10% (inactive),114
Cc1cccc(Cn2c(N3CCN(c4ccccc4)CC3)nc3c2c(=O)n(C)c(=O)n3C)c1,-28.1% (inactive),82.7
COc1cc(C(=O)N[C@@H](C)C(=O)NCc2ccco2)cc(OC)c1OC,33.3% (inactive),166
CCSc1nnc(NC(=O)c2ccc(C)cc2)s1,-38.7% (inactive),45.1
O=[N+]([O-])c1ccc(N2CCNCC2)cc1NCc1cccnc1,66.7% (active),150
COc1cccc(N2CCN(C3CC(=O)N(c4ccc(Cl)cc4)C3=O)CC2)c1 (configuration not stated),30.8% (inactive),118
OC(c1nnc(-c2ccccc2)o1)c1cccs1 (configuration not stated),75% (active),106
CN(C)CCNC(CC(=O)Nc1ccc(Cl)c(Cl)c1)C(=O)O (configuration not stated),44.2% (inactive),104
C/C(=N\NC(=O)C(N)=O)c1ccc2c(c1)OCCO2,-41.2% (inactive),156
N/C(=N\OC(=O)COc1ccc([N+](=O)[O-])cc1)c1ccc(Br)cc1,-81.2% (inactive),113
CCc1ccc(NC(=O)c2ccc(Cn3cc([N+](=O)[O-])cn3)cc2)cc1,6.25% (inactive),63.8
CC(Sc1nnnn1C)C(=O)NC(=O)NC1CCCCC1 (configuration not stated),36.4% (inactive),91.5
Cc1nn(CC#N)c(=O)n1N(C)c1ncc(C(F)(F)F)cc1Cl,30% (inactive),84.4
O=C(Nc1ccc(F)cc1)N1CCCC(c2nc3c(nnn3Cc3ccccc3Cl)c(=O)[nH]2)C1 (configuration not stated),-42.9% (inactive),122
Cc1nc2scc(-c3cccs3)c2c(=O)n1N,9.8% (inactive),105
Cc1ccc(OC(=O)CCC(=O)Nc2ccc(Br)cc2)cc1,-66.7% (inactive),102
